Experimental data as given in PubChem BioAssay AID1159580 (chemical genetic matrix, 2015).
Values joined by “and” are separate entries in the source; they are usually repeats but may differ in a detail not shown here. Equal entries are not always repeated. Out of some 5,500 compounds screened, about 2,000 (36%) were called active. Roughly 18% stayed inconclusive and do not appear here. No stated cut-off is given here; in the data, active means normalized growth mostly below about 0.91 (no sharp cut-off); inconclusive means no clear call, values can overlap the other calls; inactive means mostly above about 0.92. The list shows a part of the results.

Experiment: chemical genetic growth profiling, strain panel (AID 1159580);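 further: tested at 20 µM; growth read once vehicle control cultures reached saturation at 30 °C; 1 = growth at the plate median or of vehicle wells; lower values mean less growth of the strain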
Conditions: growth OD

Measured: normalized growth

COc1cc2c(cc1OC)-c1cc3ccc(OC)c(OC)c3c[n+]1CC2
inactive: S. cerevisiae deletion strains, locus YJR075W, strain HOC1, hits give low values 0.985 and 1.03 | S. cerevisiae deletion strains, locus YKL009W, strain mrt4, hits give low values 0.972 and 0.995 | S. cerevisiae deletion strains, locus YKL068W, hits give low values 0.996 and 1.01 | S. cerevisiae deletion strains, locus YKL085W, strain MDH1 (second series), hits give low values 0.995 and 0.999 | S. cerevisiae deletion strains, locus YKL085W, strain MDH1, hits give low values 0.995 and 0.999 | S. cerevisiae deletion strains, locus YKL160W, strain elf1, hits give low values 0.982 | S. cerevisiae deletion strains, locus YKL190W, strain CNB1, hits give low values 0.995 and 1.02 | S. cerevisiae deletion strains, locus YKR001C, strain vps1, hits give low values 0.971 and 1.02 | S. cerevisiae deletion strains, locus YKR026C, strain gcn3, hits give low values 0.966 | S. cerevisiae deletion strains, locus YKR091W, strain srl3, hits give low values 0.984 | S. cerevisiae deletion strains, locus YLL001W, strain dnm1, hits give low values 0.972 | S. cerevisiae deletion strains, locus YLL026W, hits give low values 0.983 | S. cerevisiae deletion strains, locus YLL041C, strain sdh2, hits give low values 0.984 | S. cerevisiae deletion strains, locus YLR027C, strain aat2, hits give low values 0.978 | S. cerevisiae deletion strains, locus YLR039C, strain RIC1, hits give low values 1 and 0.981 | S. cerevisiae deletion strains, locus YLR058C, strain SHM2, hits give low values 0.985 and 1.02 | S. cerevisiae deletion strains, locus YLR102C, strain apc9, hits give low values 0.986 and 1.02 | S. cerevisiae deletion strains, locus YLR113W, strain HOG1, hits give low values 1.03 | S. cerevisiae deletion strains, locus YLR221C, strain rsa3, hits give low values 1.01 | S. cerevisiae deletion strains, locus YLR258W, strain gsy2, hits give low values 1 | S. cerevisiae deletion strains, locus YLR262C, strain YPT6 (second series), hits give low values 0.969 | S. cerevisiae deletion strains, locus YLR262C, strain YPT6, hits give low values 1.02 and 0.979 | S. cerevisiae deletion strains, locus YLR268W, strain sec22, hits give low values 1.01 and 1.04 | S. cerevisiae deletion strains, locus YLR320W, strain mms22, hits give low values 0.997 | S. cerevisiae deletion strains, locus YLR330W, strain CHS5, hits give low values 0.991 and 1.01 | S. cerevisiae deletion strains, locus YLR342W, strain FKS1 (second series), hits give low values 0.978 and 0.987 | S. cerevisiae deletion strains, locus YLR342W, strain FKS1, hits give low values 0.995 | S. cerevisiae deletion strains, locus YLR357W, strain rsc2, hits give low values 0.984 | S. cerevisiae deletion strains, locus YLR370C, strain arc18, hits give low values 0.975 | S. cerevisiae deletion strains, locus YLR371W, strain rom2, hits give low values 0.978 and 1.01 | S. cerevisiae deletion strains, locus YLR384C, strain iki3, hits give low values 0.969 | S. cerevisiae deletion strains, locus YLR418C, strain cdc73, hits give low values 0.994 and 1 | S. cerevisiae deletion strains, locus YML016C, strain PPZ1, hits give low values 0.982 and 1.01 | S. cerevisiae deletion strains, locus YML032C, strain rad52, hits give low values 0.972 and 0.998 | S. cerevisiae deletion strains, locus YML120C, strain ndi1, hits give low values 0.987 | S. cerevisiae deletion strains, locus YML124C, strain tub3, hits give low values 0.993 and 1.02 | S. cerevisiae deletion strains, locus YMR058W, strain fet3, hits give low values 0.978 | S. cerevisiae deletion strains, locus YMR078C, strain ctf18, hits give low values 0.979 and 1.01 | S. cerevisiae deletion strains, locus YMR125W, strain sto1, hits give low values 0.958 | S. cerevisiae deletion strains, locus YMR129W, hits give low values 0.985 | S. cerevisiae deletion strains, locus YMR205C, strain PFK2, hits give low values 0.955 | S. cerevisiae deletion strains, locus YMR223W, strain ubp8, hits give low values 0.977 and 1.01 | S. cerevisiae deletion strains, locus YMR231W, strain pep5, hits give low values 1 | S. cerevisiae deletion strains, locus YMR263W, strain SAP30, hits give low values 0.998 | S. cerevisiae deletion strains, locus YMR307W, strain GAS1, hits give low values 0.984 and 1.03 | S. cerevisiae deletion strains, locus YNL067W, strain RPL9B, hits give low values 0.998 and 1.05 | S. cerevisiae deletion strains, locus YNL071W, strain lat1, hits give low values 0.994 | S. cerevisiae deletion strains, locus YNL128W, strain TEP1, hits give low values 0.999 | S. cerevisiae deletion strains, locus YNL153C, strain GIM3, hits give low values 1.01 | S. cerevisiae deletion strains, locus YNL183C, strain NPR1, hits give low values 0.978 | S. cerevisiae deletion strains, locus YNL209W, strain ssb2, hits give low values 0.977 | S. cerevisiae deletion strains, locus YNL233W, strain BNI4, hits give low values 0.981 and 1.03 | S. cerevisiae deletion strains, locus YNL248C, strain rpa49, hits give low values 0.982 | S. cerevisiae deletion strains, locus YNL250W, strain rad50, hits give low values 0.989 and 1.02 | S. cerevisiae deletion strains, locus YNL271C, strain bni1, hits give low values 0.986 and 1.01 | S. cerevisiae deletion strains, locus YNL298W, strain CLA4, hits give low values 0.995 and 1.02 | S. cerevisiae deletion strains, locus YNL307C, strain MCK1, hits give low values 0.986 and 1.02 | S. cerevisiae deletion strains, locus YNL322C, strain KRE1 (second series), hits give low values 0.97 | S. cerevisiae deletion strains, locus YNL322C, strain KRE1, hits give low values 0.987 and 1.01 | S. cerevisiae deletion strains, locus YNR049C, strain mso1, hits give low values 0.98 | S. cerevisiae deletion strains, locus YNR052C, strain pop2, hits give low values 0.995 and 1.02 | S. cerevisiae deletion strains, locus YOL006C, strain TOP1, hits give low values 1.01 | S. cerevisiae deletion strains, locus YOL012C, strain htz1 0.984 and 1.9 | S. cerevisiae deletion strains, locus YOL147C, strain pex11, hits give low values 0.991 and 1.01 | S. cerevisiae deletion strains, locus YOR001W, strain rrp6, hits give low values 0.968 | S. cerevisiae deletion strains, locus YOR061W, strain CKA2, hits give low values 0.99 and 1 | S. cerevisiae deletion strains, locus YOR069W, strain VPS5, hits give low values 0.992 and 1.01 | S. cerevisiae deletion strains, locus YOR070C, strain gyp1, hits give low values 0.986 | S. cerevisiae deletion strains, locus YOR080W, strain dia2, hits give low values 0.984 | S. cerevisiae deletion strains, locus YOR083W, strain WHI5, hits give low values 0.999 | S. cerevisiae deletion strains, locus YOR106W, strain vam3, hits give low values 0.961 | S. cerevisiae deletion strains, locus YOR136W, strain idh2, hits give low values 0.989 and 1.02 | S. cerevisiae deletion strains, locus YOR144C, strain elg1, hits give low values 0.989 and 1.01 | S. cerevisiae deletion strains, locus YOR184W, strain ser1, hits give low values 0.984 and 1 | S. cerevisiae deletion strains, locus YOR231W, strain MKK1, hits give low values 1.01 | S. cerevisiae deletion strains, locus YOR265W, strain rbl2, hits give low values 0.973 | S. cerevisiae deletion strains, locus YOR270C, strain vph1, hits give low values 0.97 | S. cerevisiae deletion strains, locus YOR290C, strain snf2, hits give low values 0.98 | S. cerevisiae deletion strains, locus YOR316C, strain cot1, hits give low values 0.986 and 1.01 | S. cerevisiae deletion strains, locus YPL051W, strain arl3, hits give low values 0.991 | S. cerevisiae deletion strains, locus YPL055C, strain LGE1, hits give low values 1.03 and 1.02 | S. cerevisiae deletion strains, locus YPL078C, strain atp4, hits give low values 0.986 | S. cerevisiae deletion strains, locus YPL106C, strain sse1, hits give low values 0.971 | S. cerevisiae deletion strains, locus YPL240C, strain hsp82, hits give low values 0.969 | S. cerevisiae deletion strains, locus YPL241C, strain CIN2, hits give low values 0.995 and 1 | S. cerevisiae deletion strains, locus YPL256C, strain CLN2, hits give low values 1.03 | S. cerevisiae deletion strains, locus YPR119W, strain clb2, hits give low values 0.985 and 1.01 | S. cerevisiae deletion strains, locus YPR141C, strain kar3, hits give low values 0.981 and 1.02 | S. cerevisiae deletion strains, locus YPR163C, strain tif3, hits give low values 0.992 and 1.03 | S. cerevisiae deletion strains, locus YPR167C, strain met16, hits give low values 0.983 and 1.01 | S. cerevisiae deletion strains, strain wtn01, hits give low values 0.972 and 1.03 | S. cerevisiae strains, strain wild type, hits give low values 0.987
